# A selection: hits, their analogues and other compounds. The true share with any hit is near 2.7%.
# HIV Env fusion – blocks HIV Env-driven cell-cell fusion. actives 1.1% (n = 360,000). inhibition, % at 12.3 µM. HeLa-JRFL Env/CEM21 cell fusion, luciferase;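 active = mean replicate inhibition score of at least 50 and every replicate individually at or above 50; inconclusive = only one of the two criteria met; inactive = mean below 50 and not all replicates reaching 50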;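 also: 0% = plate neutral controls and 100% = maraviroc near 300 nM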
# PGC1a acetyl inh – lowers PGC1a acetylation signal in U2OS cells | actives 0.17% (n = 350,000) | AlphaScreen anti-acetyl-lysine; with virally co-expressed GCN5 acetyltransferase | inhibition, % at 15.6 µM;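 active = every replicate shows inhibition of at least 40%; inconclusive = mean inhibition at least 40% but some replicate below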;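 also: 0% = neutral control wells and 100% = positive control wells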
# PAX8 reporter – PAX8 transcriptional activity inhibition. AID 652154. inhibition, % at 12.6 µM. actives 1.2% (n = 360,000). RMG-I TPO-luciferase reporter, SteadyGlo, 24 h;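 active = mean replicate inhibition at least 60% with every replicate also reaching 60%; inconclusive = only one of the two criteria is met; inactive = mean below 60% and not all replicates reaching 60%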;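 also: luciferase light reporting Pax8 driven TPO promoter activity; plate controls were median of neutral control wells for no effect and mitoxantrone controls for full effect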
# EWS-Fli block – EWS/Fli transcriptional activity inhibition; A673 NR0B1-luciferase reporter, viability-normalised; inhibition, % at 12.6 µM; actives 0.67% (n = 350,000);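 active = mean inhibition of at least 50% after viability correction, with every replicate also passing that limit; inconclusive = mean reaches 50% but only one of two replicates passes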;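 also: firefly luciferase signal divided by Alamar Blue viability fluorescence both relative to DMSO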
# F508del corr – CFTR F508del correction in bronchial cells; CFBE cells, YFP halide quenching; stimulated with forskolin plus potentiator P3; % fluorescence drop versus neutral controls; activity (quench increase), % at 7.58 µM; actives 0.36% (n = 350,000); AID 720511;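 active = mean added fluorescence quench of at least 8% versus neutral control, with both replicates also reaching 8%; inconclusive = only one of the mean or replicate conditions met; inactive = mean below 8% and not both replicates reaching 8%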;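 also: cells transiently co-express mutant CFTR-F508del with the halide-sensitive YFP; corrector assay measuring rescue of mutant channel to the surface after 24 h compound exposure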
# INS-1E GSIS act – GLuc luminescence reporter in INS-1E cells, primary screen for activators of glucose-dependent secretion of insulin. actives 0.61% (n = 370,000). activation, % at 16.6 µM. INS-1E GLuc reporter insulin secretion, 2-3 h. AID 743287;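 active = lowest replicate activation of at least 40%, so every replicate reaches that level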;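 also: 0% = median of neutral control wells and 100% = median of IBMX positive control wells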
# Starred values were filed as active, the others as inactive; i = inactive; ? = inconclusive; . = no result given; + = active, no number; [ ] = remark or other dose.
SMILES,HIV Env fusion,PGC1a acetyl inh,PAX8 reporter,EWS-Fli block,F508del corr,INS-1E GSIS act
CCCN1[C@@H]2c3ccc(C4=CCCCC4)c(=O)n3C[C@H]1[C@H](CO)[C@H]2C(=O)NCC,.,.,.,-0.6,-0.6,-7.2
COc1ccc(NC(=O)Nc2ccc3c(c2)C(=O)N([C@@H](C)CO)C[C@@H](C)[C@@H](CN(C)Cc2ccc(C(F)(F)F)cc2)O3)cc1,?,1.9,104.8*,3.1,-1.3,-7.0
Cn1c(NCCCN2CCOCC2)nc2c1c(=O)n(Cc1ccc(Cl)cc1Cl)c(=O)n2C,62.7*,0.9,.,.,.,.
Cc1cc(C)cc(OCC(=O)Nc2ccc(N3CCCCC3)cc2)c1,.,1.5,-3.3,-4.1,-0.3,-13.3
CCOC(=O)[C@]12CCC=C1N(Cc1ccc3c(c1)OCO3)C(=O)[C@H](CC(=O)NCC13CC4CC(CC(C4)C1)C3)C2,77.3*,.,7.4,-0.2,3.7,-23.8
O=S(=O)(c1ccccc1F)N1CC[C@H]2[C@H](CO)Nc3ccc(-c4cccc(F)c4)cc3[C@H]21,.,-9.5,15.2,0.4,1.8,17.6
CCS(=O)(=O)Nc1ccc2c(c1)C(=O)N(C)C[C@@H](OC)[C@H](C)CN(C(=O)C1CCC1)[C@@H](C)CO2,-1.2[16.7 µM],12.8,4.6,2.3,-0.8,-3.0
COc1ccc(S(=O)(=O)N[C@H]2C=C[C@H](CC(=O)N3CCN(c4ccccc4)CC3)O[C@H]2CO)cc1,14.0[16.7 µM],2.2,-10.1,0.8,0.3,3.1
CCN(CC)S(=O)(=O)c1cc([N+](=O)[O-])ccc1NNC(=O)Nc1ccc(Cl)c(Cl)c1,97.0*,.,88.7*,.,.,.
CCC(=O)Nc1sc(Cc2ccc3c(c2)OCO3)c(C)c1C(N)=O,3.8,0.4,-18.1,3.3,-0.2,66.9*
COc1ccc(NC(=O)N(C)C[C@H]2Oc3ccc(NC(=O)Cc4cn(C)c5ccccc45)cc3CC(=O)N([C@H](C)CO)C[C@@H]2C)cc1,-8.2[16.7 µM],-0.1,-8.6,2.4,0.2,-14.7
Cc1noc(C)c1NC(=O)Nc1ccc2c(c1)C(=O)N([C@H](C)CO)C[C@H](C)[C@H](CN(C)C(=O)Nc1ccc(C(F)(F)F)cc1)OCCCC[C@@H](C)O2,-6.2[16.7 µM],-0.9,-18.7,6.5,1.3,-6.3
COc1ccc(N2CCN(S(=O)(=O)c3ccc(-c4cc(C)no4)s3)CC2)cc1,0.7,-2.0,5.7,-8.8,-0.7,85.6*
Fc1cccc(-c2ccc(C3[C@@H]4CN(Cc5cccnc5)C[C@H]3N4)cc2)c1 (stereo partly specified),.,-36.6,-20.3,-1.4,-1.2,-8.0
CC=Cc1ccc2n(c1=O)C[C@@H]1[C@@H](CO)[C@H](C(=O)NCC)[C@H]2N1Cc1ccccc1 (mixture of isomers),.,.,-2.4,-2.1,0.1,9.5
COc1cc(/C=N/O)ccc1OCc1ccc(Cl)cc1,i,.,-214.1,-47.4,-0.4,37.0
Fc1cccc(CN2C[C@@H]3N[C@H](C2)[C@@H]3c2ccc(-c3cccc(F)c3)cc2)c1,.,99.2*,94.4*,-1.4,-7.2,+
CC(C)(C)c1ccc(Cn2nnc3c(=O)[nH]c(C4CCN(C(=O)Cc5cccs5)CC4)nc32)cc1,72.3*,-17.8,.,.,.,.
Cc1ccc(S(=O)(=O)Nc2ccc3c(c2)C(=O)N([C@H](C)CO)C[C@@H](C)[C@H](CN(C)C(=O)Nc2ccc(C(F)(F)F)cc2)OCCCC[C@@H](C)O3)cc1,19.8[16.7 µM],1.5,69.4*,17.6,0.3,-6.2
C[C@@H]1CN([C@H](C)CO)C(=O)c2cc(NS(=O)(=O)c3ccc(F)cc3)ccc2O[C@@H]1CN(C)C(=O)Nc1ccccc1,9.5[16.7 µM],2.0,.,9.8,-1.7,1.1
C[C@@H]1CN([C@H](C)CO)C(=O)c2cc(C#CCN(C)C)cnc2O[C@@H]1CN(C)C(=O)c1cccnc1,-17.9[16.7 µM],5.7,.,-7.3,-1.6,7.5
O=[N+]([O-])c1ccc(-c2cc(-c3ccc(Cl)cc3)n[nH]2)cc1,.,-12.2,.,.,.,70.7*
COCC(=O)Nc1ccc2c(c1)[C@@H]1C[C@@H](CC(=O)NCc3ccccc3F)O[C@@H](CO)[C@@H]1O2,-7.6[16.7 µM],-9.4,5.5,-0.9,-2.0,10.9
CCOc1ccc(N(CC(=O)Nc2ccccc2OC)S(=O)(=O)c2ccccc2)cc1,-179.9,87.5*,11.7,34.9,0.0,-19.1
COCC(=O)N(C)C[C@@H]1Oc2cc(-c3cccnc3)ccc2S(=O)(=O)N([C@@H](C)CO)C[C@@H]1C,-2.1[16.7 µM],.,.,4.3,-0.2,17.3
Cc1ccc(S(=O)(=O)N2C[C@H]3[C@H]4C(=O)N(Cc5ccccc5)C(=O)[C@H]4CC(=O)[C@H]3[C@@H]2c2ccccc2F)cc1,?,-15.7,-11.5,-3.5,-1.8,-8.3
